Experimental data published in PubChem BioAssay (Tox21).
Results filed as inconclusive are left out. Where a call stands in place of a potency, no number is given. Active and inactive are the calls of the source. Calls follow the shape of the dose curve; as a rule, active = well fitted cell-killing curve with a large enough effect in the repeat runs; inconclusive = weak or mixed curves; inactive = flat fitted curve, though single readings scatter.

Assay: qHTS assay to identify small molecule antagonists of the estrogen receptor beta (ER-beta) signaling pathway - cell viability counter screen (AID 1259382); also: nearly all actives have a fitted effect of over 55% in size
Settings: ER-beta-UAS-bla HEK293T viability, CellTiter-Glo luminescence, 16 h; series mostly up to 92.4 µM
From the text: U.S. Tox21 Program National Center for Advancing Translational Sciences [NCATS] NIH Chemical Genomics Center [NCGC] U.S. Environmental Protection Agency [EPA] National Institutes of Environmental Health Sciences [NIEHS] National Toxicology Program [NTP] U.S. Food and Drug Administration [FDA] Tox21 Assay Overview: Estrogen receptor (ER), a nuclear hormone receptor, plays an important role in development, metabolic homeostasis and reproduction. Two subtypes of ER, ER-alpha and ER-beta, have similar expression patterns with some uniqueness in both types. Endocrine disrupting chemicals (EDCs) and their interactions with steroid hormone receptors like ER causes disruption of normal endocrine function. To identify the compounds that inhibit ER signaling, an ER-beta-UAS-bla GripTite cell line (Life Technologies, Madison, WI, USA) containing a beta-lactamase reporter gene under the control of an UAS response element was used to screen Tox21 10K compound library. The cytotoxicity of the Tox21 compound library against the ER-beta-bla cell line was tested in parallel by measuring the cell viability using CellTiter-Glo assay in the same wells.
Tox21 Assay Protocol Summary: ER-beta-UAS-bla HEK293T cells were dispensed at 2,000 cells/4 uL of assay medium containing 2% charcoal stripped FBS per well into black wall/clear-bottom 1536-well plates using a Multidrop Combi (ThermoFisher Scientific, Waltham, MA) dispenser. After the assay plates were incubated at a 37C and 5% CO2 for 6 hr, 23 nL of compounds dissolved in DMSO, positive controls or DMSO only was transferred to the assay plate by a Pintool station (Kalypsys, San Diego, CA), followed by addition of 1 uL (1nM as final concentration) of 17-beta-estradiol (E2) in assay medium using a Flying Reagent Dispenser (FRD, Aurora Discovery, San Diego, CA). The plates were incubated at 37C and 5% CO2 for 16 hr. Then 1 uL of LiveBLAzer B/G FRET substrate was added using a Flying Reagent Dispenser, the plates were incubated at room temperature for 2 hours, and fluorescence intensity was measured by an Envision plate reader (PerkinElmer, Shelton, CT). For cell viability readout that measures cytotoxicity, 4 uL/well of CellTiter-Glo reagent was added into the assay plates using a FRD. After 30 min incubation at room temperature, the luminescence intensity in the plates was measured using a ViewLux (PerkinElmer) plate reader.
Potency is read from the fitted curve at half-maximal effect.

SMILES	Potency
COc1cc(C[C@@H](C)N)c(OC)cc1C	inactive
Nc1cc(Cl)ccc1O	inactive
CCOC(=O)NC(=S)Nc1ccccc1NC(=S)NC(=O)OCC	inactive
CC1(C(=O)Nc2ccc(O)c(Cl)c2Cl)CCCCC1	inactive
CC1CN1P(=O)(N1CC1C)N1CC1C (stereo not given)	inactive
CCCCc1ccc(O)cc1	inactive
CCN(Cc1ccc(Cl)nc1)/C(=C/[N+](=O)[O-])NC	inactive
ClC(Br)Br	inactive
C(CCOCC1CO1)COCC1CO1 (stereo not given)	inactive
Fc1cc(Br)ccc1CBr	inactive
CCS(=O)(=O)C(C)(C)S(=O)(=O)CC	inactive
CCC1(c2ccccc2)C(=O)N=C(O)NC1=O (stereo not given)	inactive
O=C1CN2CCOC2(c2ccccc2Cl)c2cc(Cl)ccc2N1 (stereo not given)	inactive
CC1(C)COP(Oc2ccccc2)OC1	inactive
CNC(=O)N(C)c1nc2ccccc2s1	inactive
ClC(Cl)(Cl)C(Cl)(Cl)Cl	inactive
CSc1nc(N=[N+]=[N-])nc(NC(C)C)n1	inactive
ClCCOCOCCCl	inactive
COc1cccc2c1cc([N+](=O)[O-])c1c(C(=O)O)cc3c(c12)OCO3	54.5 µM (active)
CCC(=O)C(CCN(C)C)(c1ccccc1)c1ccccc1	inactive

SMILES	Potency
C=C(C)[C@@H]1CC=C(C=O)CC1	inactive
COC(=O)c1ccccc1S(=O)(=O)NC(=O)N(C)c1nc(C)nc(OC)n1	inactive
O=[N+]([O-])c1cccc(O)c1	inactive
O=C(N[C@H]1CN2CCC1CC2)c1cc2ccoc2cn1	inactive
CCN(CC)CCOC(=O)C(C)(c1ccccc1)c1ccccc1	inactive
Oc1c(Cl)cccc1Cl	inactive
N#CC(Cl)(Cl)Cl	inactive
O=S(=O)(O)C(F)(F)C(F)(F)C(F)(F)C(F)(F)C(F)(F)C(F)(F)F	inactive
C=C(C)CN(CC)c1c([N+](=O)[O-])cc(C(F)(F)F)cc1[N+](=O)[O-]	inactive
O=C1CN=C(c2ccccc2)c2cc([N+](=O)[O-])ccc2N1	inactive
Cc1cnc[nH]1	inactive
COP(=S)(OC)Oc1ccc(S(N)(=O)=O)cc1	inactive
Nc1n[nH]c(N)n1	inactive
CCN(CC)C(C)C(=O)c1ccccc1 (stereo not given)	inactive
CCOP(=S)(OCC)Oc1nc(Cl)n(C(C)C)n1	inactive
ClCCCN1CCN(c2cccc(Cl)c2)CC1	inactive
COc1ccc2c(c1OC)CN1CCc3cc4c(cc3C1C2)OCO4 (stereo not given)	inactive
CNC(=O)Oc1c(C(C)(C)C)cc(C)cc1C(C)(C)C	inactive
CNC(=O)Oc1cccc(C(C)C)c1	inactive
CCCCc1c(C)nc(NCC)[nH]c1=O	inactive
